# ARNT TACC3 PPI: disruptors of ARNT/TACC3 protein interaction, primary screen, biochemical, AlphaScreen, single concentration; AlphaScreen His-ARNT PAS-B/GST-TACC3 binding, luminescence; TACC3 fragment carries E629A point mutation; inhibition, % at 9.99 µM; 390,000 compounds, 0.66% hits;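 active = mean inhibition of replicates at least 50% and at least half of replicates each reaching 50%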;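 also: 0% = complete ARNT plus TACC3 wells and 100% = ARNT alone without TACC3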
# sPLA2-III inh: human group III sPLA2 inhibitors, primary screen, biochemical, QFRET, BODIPY PC-A2 liposome substrate. Group 3 secretory phospholipase A2 (Homo sapiens), Q9NZ20. QFRET BODIPY PC-A2 liposome hydrolysis, fluorescence. inhibition, % at 12.2 µM. 370,000 compounds, 0.56% hits. AID 743126, 2013;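 active = inhibition above mean plus 3 SD of compounds lying within the high and low control bounds, cut at about 19% in these data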;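 also: 0% = median of test compound wells and 100% = no enzyme DMSO wells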
# NadD inh: inhibitors of S. aureus NadD, primary screen, biochemical, colorimetric, uHTS | inhibition, % at 20 µM | purified NadD enzyme, colorimetric absorbance read-out | AID 602399, 2012 | 360,000 compounds, 0.78% hits; in the data active = inhibition above about 26%
# DAGLB inhibitor: DAGLB lipase inhibitors, primary screen, biochemical, fluorescence, HTS; Diacylglycerol lipase-beta (Homo sapiens), Q8NCG7; HEK293T DAGLB membrane lysate, EnzChek fluorogenic substrate; inhibition, % at 5.17 µM; 340,000 compounds, 0.059% hits; in the data active = inhibition above about 34%;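 also: 0% = enzyme with vehicle and 100% = wells lacking enzyme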
# Neddylation inh: inhibitors of cullin neddylation, primary screen, biochemical, TR-FRET, uHTS, NAE and Ubc12. 360,000 compounds, 0.58% hits. inhibition, % at 25 µM. NEDD8-conjugating enzyme Ubc12 (Homo sapiens) + NEDD8-activating enzyme E1 regulatory …. AID 651699, 2012; in the data active = inhibition above about 36%
# NadD conf: inhibitors of S. aureus NadD, confirmation, biochemical, colorimetric, single concentration | 2,000 compounds, 13% hits | AID 624309, 2012 | purified S. aureus NadD, colorimetric enzyme assay | inhibition, % at 20 µM | shares compounds with NadD inh; in the data active = inhibition mostly above about 42%, no sharp cut-off; inactive = mostly below about 42%
# An asterisk follows results filed as active; · = not tested or not shown. Most compounds without a hit are left out; they make up all but 2% or so of the library.
SMILES,ARNT TACC3 PPI,sPLA2-III inh,NadD inh,DAGLB inhibitor,Neddylation inh,NadD conf
CC(/C=N/n1c(-c2ccccn2)n[nH]c1=S)=C\c1ccccc1,·,0,5,·,-3,·
Cc1nc(S/C(=C\c2ccc(OCc3ccccc3Cl)cc2)C(=O)O)n[nH]1,-5,-2,63*,3,-2,13
COc1ccc(NC(=O)N[C@@H]2CC[C@@H](CCNS(=O)(=O)c3ccccc3F)O[C@@H]2CO)cc1,-1,·,·,·,·,·
COc1ccc(C2=NN(c3nc(-c4ccccc4)c(CC(=O)O)s3)C(c3ccco3)C2)cc1 (configuration not stated),8,-7,61*,4,-20,72*
O=C(Nc1cccc(Cl)c1)c1nc[nH]c1C(=O)NCCN(CCNC(=O)c1[nH]cnc1C(=O)Nc1cccc(Cl)c1)CCNC(=O)c1[nH]cnc1C(=O)Nc1cccc(Cl)c1,-3,-1,59*,0,-16,9
CO[C@@H]1CN(C)C(=O)c2ccc(NS(=O)(=O)c3ccc(Oc4ccccc4)cc3)cc2OC[C@H](C)NC[C@@H]1C,-5,·,·,·,·,·
COc1cc2ccnc(C=O)c2cc1OC,·,·,1,-8,2,·
CC(=O)c1ccc2c(c1)C1C=CCC1C(c1cc3c(cc1Br)OCO3)N2 (configuration not stated),-4,0,20,0,-39,·
O=C(COc1cc(F)ccc1[N+](=O)[O-])N1N=C(c2cccs2)CC1c1ccco1 (configuration not stated),·,0,0,-1,-6,·
CCOC(=O)c1cc2c(=O)n3cccc(C)c3nc2n(Cc2ccco2)c1=NC(=O)c1ccccc1,15,7,32*,4,·,11
Nc1scc2c(C(=O)N/N=C/c3ccc(Cl)cc3)nn(-c3ccccc3)c(=O)c12,7,-1,40*,7,-11,14
CN(c1ccccc1)S(=O)(=O)c1ccc(Cl)c(C(=O)Nc2ccc(-c3nc4ccccc4[nH]3)cc2)c1,0,-2,33*,2,·,40
C[C@H]1CN([C@@H](C)CO)C(=O)c2cc(C#CC3CC3)cnc2O[C@@H]1CN(C)C(=O)c1ccc(F)cc1,-2,·,·,·,·,·
O=C1c2ccc(-c3ccc(Cl)c(C(F)(F)F)c3)cc2S(=O)(=O)c2cccc(C(=O)N3CCN(c4ncc(Br)cn4)CC3)c21,-5,-7,52*,-1,-3,1
O=C(C1CCCCC1)N1C[C@@H]2[C@H](c3ccccc31)[C@H](CO)N2Cc1ccccc1Cl,8,·,·,·,·,·
C[C@@H]1CCCCO[C@H](CN(C)Cc2ccc3c(c2)OCO3)[C@@H](C)CN([C@@H](C)CO)C(=O)c2cc(NC(=O)Nc3ccc(C(F)(F)F)cc3)ccc2O1,29,·,·,·,·,·
COc1ccccc1N1CCN(C(=O)c2ccc3nc(-c4ccco4)c(-c4ccco4)nc3c2)CC1,13,-9,26,4,25,·
CCNC(=S)NNC(=O)c1ccc(OC)cc1,-22,5,-1,-3,-8,·
Cc1sc(NC(=O)Cc2ccc3c(c2)OCO3)nc1-c1ccc2c(c1)CCN2C(=O)c1ccccc1F,0,-2,37*,6,-463,20
O=C(NCCN1CCOCC1)c1cc(-c2cccc(O)c2)on1,-7,0,2,-2,-1,·
CN(C)CCCNC(=O)[C@H]1[C@H](CO)[C@H]2Cn3c(ccc(-c4ccncc4)c3=O)[C@@H]1N2C(=O)CC1CC1,0,·,·,·,·,·
Cc1ccc(Cn2c(CCNc3nc(-c4ccc(Cl)c([N+](=O)[O-])c4)cs3)nc3cc(Cl)c(Cl)cc32)cc1,2,-3,48*,-3,-5,2
COc1ccc2nc(N3CCC(C)CC3)c(C#N)cc2c1,-46,3,-2,-3,·,·
CN(C)c1ccc2c(c1)[C@@H]1C[C@H](CC(=O)NCc3cccc(F)c3)O[C@H](CO)[C@@H]1O2,24,·,·,·,·,·
O=C(N/N=C/c1ccc2c(c1)OCO2)c1sc2cccc(Cl)c2c1Cl,3,-6,30*,-4,·,7
Oc1ccc(C[C@H]2CNC(=S)N2CC2CCCN2C[C@H](Cc2ccccc2)N2C[C@H](Cc3ccc(O)cc3)N(CC3CCCCCC3)C2=S)cc1 (some centres not stated),·,-1,48*,-2,6,21

# Compound activity: PubChem, several laboratories
